Only some compounds are listed: those with a hit (about 3.1% of all), similar ones and a draw of the others.
FadD28 FP inh: blocks FadD28 binding to the bisubstrate probe. fluorescence polarization. 0.22% of 360,000 active. inhibition, % at 12.5 µM; in the data active means inhibition above about 8.5%, passing the limit was not always enough; inconclusive means no clear call, values can overlap the other calls
SARS 3CLpro inh: SARS-CoV 3CLpro protease inhibition | AID 1706 | P0C6X7 | recombinant SARS-CoV 3CLpro, quenched FRET peptide cleavage | inhibition, % at 6 µM | 0.14% of 290,000 active; in the data active means inhibition above about 12%
Mtb BioA inh: inhibitors of Mycobacterium tuberculosis BioA enzyme. purified M. tuberculosis BioA enzyme, plate reader. inhibition, % at 9.99 µM. 0.096% of 360,000 active; in the data active means inhibition above about 40%; inconclusive means no clear call, values can overlap the other calls
GDH-TPI counter: counter-screen for M. tuberculosis FBA inhibitors: GDH-TPI coupled enzymes. GDH-TPI coupled enzyme counterscreen, NADH absorbance. inhibition, % at 4.8 µM. 1.2% of 360,000 active; in the data active means inhibition above about 30%;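 further: 0% = DMSO wells and 100% = wells lacking the enzyme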
Mtb FBA inh: Mtb fructose-bisphosphate aldolase inhibition. P9WQA3. purified M. tuberculosis FBA, fluorescence read-out. inhibition, % at 1 µM. 2.3% of 360,000 active; in the data active means inhibition above about 27%;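 further: 0% = vehicle and 100% = reference inhibitor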
Target sequence (P9WQA3 whole entry, looked up): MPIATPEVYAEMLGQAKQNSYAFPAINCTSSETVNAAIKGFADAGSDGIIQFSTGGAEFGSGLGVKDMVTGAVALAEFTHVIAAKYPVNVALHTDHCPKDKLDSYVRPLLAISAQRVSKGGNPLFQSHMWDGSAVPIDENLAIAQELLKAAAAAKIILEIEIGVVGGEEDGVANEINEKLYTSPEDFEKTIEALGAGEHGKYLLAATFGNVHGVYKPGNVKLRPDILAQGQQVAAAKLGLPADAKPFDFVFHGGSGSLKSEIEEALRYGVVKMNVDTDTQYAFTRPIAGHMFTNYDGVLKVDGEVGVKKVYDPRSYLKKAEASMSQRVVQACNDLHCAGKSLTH
* hit, by the source's call; ? = inconclusive; nt = no result given; + = active, no number.

SMILES | FadD28 FP inh | SARS 3CLpro inh | Mtb BioA inh | GDH-TPI counter | Mtb FBA inh
C[C@H](CO)N1C[C@H](C)[C@H](CN(C)Cc2ccc(C(=O)O)cc2)OCCCC[C@H](C)Oc2ccc(NC(=O)Nc3ccccc3)cc2C1=O | nt | nt | -2 | nt | nt
CCCCOC(=O)Nc1nnc(CCc2ccccc2)s1 | -3 | 2 | 0 | -1 | 6
C[C@H](NC(=O)[C@@H]1[C@@H](CO)[C@@H]2Cn3c(cccc3=O)[C@@H]2N1Cc1cccnc1)c1ccccc1 | nt | nt | 0 | nt | nt
CC1=CC(=O)C(C(C)C)=C/C1=N/OC(=O)c1cccc([N+](=O)[O-])c1 | -2 | -1 | 0 | 10 | -5
Cc1noc(C)c1S(=O)(=O)Nc1ccc2c(c1)C(=O)N([C@@H](C)CO)C[C@@H](C)[C@@H](CN(C)C(=O)c1ccccc1)OCCCC[C@@H](C)O2 | nt | nt | 0 | nt | nt
COC(=O)c1ccccc1N/C=C1\CCc2c(c(C)nn2-c2ccccn2)C1=O | 0 | -4 | 1 | 32* | 9
COc1cc(/C=C2/NC(=O)NC2=O)ccc1OCC(=O)Nc1ccc(F)cc1 | -4 | 4 | -1 | 15 | -1
CCOP(=O)(Nc1cccc2oc(=O)c3ccccc3c12)OCC | -6 | nt | 0 | 3 | 116*
CN(C)c1cccc(NC2=CC(=[N+]3CCOCC3)CC(C)(C)C2)c1 | -1 | 3 | 0 | 37* | 0
O=C(N/N=C/C=C/c1ccco1)c1ccccc1Cl | 0 | -1 | nt | 27 | 0
Nc1c(-c2ccc3c(c2)OCCO3)oc2ccccc2c1=O | nt | -2 | 4 | -2 | +
CO[C@H]1CN(C)C(=O)c2cc(NC(=O)c3ccccc3F)ccc2OC[C@@H](C)N(C(=O)c2ccccc2F)C[C@@H]1C | nt | nt | 3 | nt | nt
Cc1cc(OCC(=O)N2CCN(c3cccc(Cl)c3)CC2)c2c(C)c(C)c(=O)oc2c1 | -5 | 2 | 1 | 7 | 2
O=C(Nc1ccccc1F)NC1CCN(Cc2nnnn2Cc2ccc(F)cc2)CC1 | -1 | 2 | 11 | 8 | 0
Clc1ccc2c(SCC3CO3)c3ccccc3nc2c1 (configuration not stated) | -2 | nt | nt | 15 | 122*
CCCNC(=O)N(C)C[C@@H]1Oc2cc(-c3ccccc3F)ccc2S(=O)(=O)N([C@H](C)CO)C[C@@H]1C | nt | nt | -1 | nt | nt
O=C(Nc1ccc2nc(-c3ccc(Br)o3)[nH]c2c1)c1cccs1 | -7 | -9 | 5 | 32* | 1
Clc1ccc2[nH]c(-c3ccccc3)cc2c1 | -6 | -3 | -1 | 6 | 9
COC(=O)c1cc2c(s1)-c1cc(F)ccc1OC2 | 0 | 4 | nt | 31* | 62*
COC(=O)c1ccc(COc2ccc3ccc(=O)oc3c2)o1 | -1 | -1 | -1 | 6 | 12
CCOC(=O)c1oc2ccc3c(c2c1C)C(=O)CC1(CCN(C(=O)OCC)CC1)O3 | -4 | -2 | 1 | -3 | 7
Cc1cccc(NC(=O)Cn2c(=O)oc3ccccc32)n1 | 20* | 6 | 2 | 4 | 2
CNc1cncc(-c2ccc(C)cc2)n1 | 3 | nt | 0 | 15 | 197*
Cc1ccc(Nc2c(-c3ccc(N4CCOCC4)cc3)nc3ncccn23)cc1 | -3 | -4 | 0 | 31* | 3
CCCCC(C)Sc1nc2c([nH]1)c(=S)n(C)c(=O)n2C (configuration not stated) | -1 | nt | 0 | 31* | -3
SMILES | FadD28 FP inh | SARS 3CLpro inh | Mtb BioA inh | GDH-TPI counter | Mtb FBA inh
CCCSC1=N/C(=C\c2ccc([N+](=O)[O-])o2)C(=O)S1 | 12* | 1 | -1 | 5 | -11
COc1ccc(-c2sc3ccccc3c2C#CCCO)cc1 | -6 | 1 | -1 | 9 | 6
CN1C(=O)c2cc(NC(=O)c3ccc(C(F)(F)F)cc3)ccc2OC[C@@H]2O[C@@H](CC(=O)NC3Cc4ccccc4C3)CC[C@H]21 | nt | nt | 0 | nt | nt
COc1ccccc1-c1nc(C#N)c(N2CCC(Cc3ccccc3)CC2)o1 | -2 | -2 | -1 | 19 | 44*
C[C@@H]1CN([C@H](C)CO)C(=O)c2cc(NC(=O)NC3CCCCC3)ccc2O[C@@H](C)CCCCO[C@@H]1CN(C)CC1CCCCC1 | nt | nt | -1 | nt | nt
Nc1ccc(C(=O)N/N=C/c2cn(Cc3ccccc3)c3ccccc23)cc1 | 0 | -1 | -7 | 37* | 1
Cc1ccc(Nc2ccc(N)cc2S(=O)(=O)O)cc1 | 85* | -3 | 4 | 3 | 18
COc1ccc(-c2nc(C#N)c(NC(C)c3ccccc3)o2)cc1OC (configuration not stated) | -1 | 2 | 0 | 13 | 144*
CN(C)c1ccc(C=NNc2nc3c([nH]2)c(=O)n(C)c(=O)n3C)cc1 | -1 | nt | -1 | 47* | 15
Cn1c(N2CCOCC2)nc(-c2ccccc2)c1-c1ccccc1 | 0 | 0 | 1 | 2 | 103*
